D2 PAM-1: Beta-Arrestin HTS for Positive Allosteric Modulators of the Human D2 Dopamine Receptor: Potentiators | D(2) dopamine receptor (Homo sapiens), P14416 | DiscoveRx D2 beta-arrestin cells, luminescence, 90 min; 100% = 57 uM dopamine signal | potentiation, % (no concentration beside the values) | 360,000 compounds, 0.23% hits | AID 624464, 2012; in the data active means potentiation above about 50%; inconclusive means mostly about 30% to 49%
Target sequence (P14416 whole entry, looked up): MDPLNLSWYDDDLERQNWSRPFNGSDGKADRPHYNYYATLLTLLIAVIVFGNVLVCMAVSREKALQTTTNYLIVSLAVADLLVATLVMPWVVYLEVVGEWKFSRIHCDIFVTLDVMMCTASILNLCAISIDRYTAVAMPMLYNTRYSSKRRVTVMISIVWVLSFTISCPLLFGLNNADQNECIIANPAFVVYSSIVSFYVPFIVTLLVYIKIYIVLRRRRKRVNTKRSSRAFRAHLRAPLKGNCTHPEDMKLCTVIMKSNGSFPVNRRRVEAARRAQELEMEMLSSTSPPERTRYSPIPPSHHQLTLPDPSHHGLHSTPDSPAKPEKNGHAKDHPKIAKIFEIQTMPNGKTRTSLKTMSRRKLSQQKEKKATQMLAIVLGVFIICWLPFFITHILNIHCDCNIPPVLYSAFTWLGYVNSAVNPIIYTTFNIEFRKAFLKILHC
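D2 cells co-treated with compound plus 50 nM dopamine (EC20) for 90 min at 37 deg C to detect potentiation. Beta-arrestin recruitment was read as enzyme-fragment luminescence after 1 h at ambient temperature. Full response was set by 57 uM dopamine.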
D2 PAM-2: HTS Assay for Positive Allosteric Modulators of the Human D2 Dopamine Receptor: Primary Screen for Potentiators. D(2) dopamine receptor (Homo sapiens), P14416. HEK293 T-REx D2, calcium flux, EC20 dopamine potentiation. potentiation, % at 10 µM. 340,000 compounds, 0.34% hits. AID 485347, 2010;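 active means potentiation over 3 SD above the plate norm, cut at about 30% in these data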; further: 0% is about no effect
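Primary screen. Calcium kinetics in induced HEK293 T-REx D2 cells: compound pre-addition 180 s, EC20 dopamine, 180 s more.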
D2 ag-1: HTS Assay for Allosteric Agonists of the Human D2 Dopamine Receptor: Primary Screen for Agonists | D(2) dopamine receptor (Homo sapiens), P14416 | HEK293 T-REx D2 cells, calcium flux agonist mode | activation, % at 2 µM | 340,000 compounds, 0.53% hits;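 active means activation over 3 SD above normal in the single-dose calcium agonist read, cut at about 30% in these data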; further: 0% is about no effect
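In this primary screen, compounds producing a positive calcium signal within 180 s of addition to tetracycline-induced, force-coupled HEK293 Trex D2 cells are flagged; cells are dye-loaded with a no-wash calcium kit beforehand.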
D2 antag: HTS Assay for Allosteric Antagonists of the Human D2 Dopamine Receptor: Primary Screen for Antagonists. D(2) dopamine receptor (Homo sapiens), P14416. HEK293 TREx D2 cells, calcium flux, dopamine EC80. inhibition, % at 10 µM. 340,000 compounds, 2% hits. AID 485344, 2010; in the data active means inhibition above about 30%; inactive means below that, where a call was filed; further: 0% is about no effect
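Dopamine at EC80 is the agonist stimulus; test compounds precede it by 180 s. Calcium flux read kinetically in a force-coupled, inducible HEK293 T-REx D2 cell line.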
D2 ag-2: Beta-Arrestin HTS for Positive Allosteric Modulators of the Human D2 Dopamine Receptor: Agonists | 360,000 compounds, 0.084% hits | D(2) dopamine receptor (Homo sapiens), P14416 | activation, % (test concentration not listed) | DiscoveRx PathHunter D2 beta-arrestin, luminescence, 90 min; 100% = 57 uM dopamine signal | AID 624465, 2012; in the data active means activation above about 40%; inconclusive means between about 15% and that limit
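Agonist mode: compounds alone added to overnight-plated D2 PathHunter cells for 90 min at 37 C, with 57 uM final dopamine (EC100) defining full response. Beta-arrestin recruitment detected by chemiluminescent reagent, read after 1 h at ambient temperature.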
Numbers without * were called inactive; ? = inconclusive; . = no result shown. Rows were chosen to be rich in hits. Some 2.4% of all compounds tested hit in one or more screens of this group.

SMILES | D2 PAM-1 | D2 PAM-2 | D2 ag-1 | D2 antag | D2 ag-2
O=S(=O)(c1cccc2nonc12)N1CCCCC1 | -6 | -10 | 0 | -4 | -2
CCc1nn(CC(=O)NCCCN2CCc3ccccc3C2)c(=O)c2cc3sccc3n12 | -8 | -29 | -1 | 79* | -6
Cc1ccccc1OCC(O)CN1CCCCC1 (stereo not given) | -17 | 2 | 0 | 5 | -2
COC(=O)c1[nH]c2c(c1C)C(=O)CC(c1ccc(C)cc1)C2 (stereo not given) | -16 | -1 | 0 | 32* | 1
COC(=O)C(CC(C)C)N1CCC(=O)c2ccccc2S1(=O)=O (stereo not given) | -7 | 8 | -1 | 52* | 0
CC(C)N(Cc1nc(-c2ccccc2)no1)C(=O)c1ccc([N+](=O)[O-])cc1 | 1 | -7 | -1 | 3 | -1
COc1ccc(NS(=O)(=O)c2cc(NC(=O)CCNC(C)=O)ccc2N2CCCCC2)cc1 | -2 | 4 | 0 | 37* | 2
CCc1nnc(NC(=O)C(C)N2C(=O)C3C4C=CC(C4)C3C2=O)s1 (stereo not given) | -4 | -10 | 1 | 33* | -2
COCCCNC(=O)c1cn(Cc2c(F)cccc2Cl)nn1 | 5 | -9 | -1 | 32* | -1
Brc1ccccc1-c1nnc(COc2cccc3cccnc23)o1 | 20 | 0 | 1 | 38* | 7
Cc1cc(=O)n(Cc2cccc(F)c2)c2c1c(C)nn2-c1cccc(F)c1 | . | 3 | 0 | . | .
CC(NC(=O)COC(=O)C12CC3CC(CC(Br)(C3)C1)C2)c1ccccc1 (stereo not given) | -6 | . | . | . | -1
Cc1[nH]c(=O)[nH]c(=O)c1S(=O)(=O)Nc1ccc(Oc2ccccc2)cc1 | 3 | 6 | 0 | -8 | -2
C=C(C)C(=O)Nc1cccc(C2=NOC3(C2)C[C@H](C(N)=O)N(C(=O)COc2ccc(Cl)cc2)C3)c1 (stereo not given in full) | -12 | -1 | 0 | 35* | 2
COc1ccc2nc(SC)c(C#N)cc2c1 | 5 | -5 | -1 | 55* | 0
CSc1nc2sc3c(c2c(=O)n1-c1ccccc1)CCC(C(C)(C)C)C3 (stereo not given) | . | -7 | 0 | . | .
CC1CCN(S(=O)(=O)c2ccc(S(=O)(=O)NCc3ccccc3)cc2)CC1 | 14 | -5 | 1 | 31* | 4
CC(=O)c1c(NCc2ccccc2)nc(=O)n(-c2ccccc2)c1C | -12 | -7 | 1 | 40* | -7
Cc1ncoc1C(=O)N1CCCC(C(=O)c2ccc(-c3ccccc3)cc2)C1 (stereo not given) | -7 | -6 | -1 | 52* | 0
OC(COc1c(F)cc(Br)cc1F)CN1CCc2ccccc2C1 (stereo not given) | -77 | -33 | -1 | 65* | -3
Cc1ccc(COC(=O)c2cccc(S(=O)(=O)N3CCCCC3)c2)cc1 | -20 | 13 | -1 | -15 | -7
CCOC(=O)c1c(NC(=O)CN2C(=O)NC3(CCC(C)CC3)C2=O)sc(C(=O)N(C)C)c1C (stereo not given) | -14 | 1 | 0 | 4 | 1
COc1ccc(NC(=O)CSc2nc3c(c(=O)n2-c2ccc(F)cc2)SCC3)c(OC)c1 | -20 | 3 | 0 | 38* | -4
C#CCOCCOCCOCCNc1nc(N2CCN(C(=O)[C@H](C)n3cc(CCCN=C(N)N)nn3)CC2)nc(N2CCN(C(=O)[C@H](CCCCN)n3cc(CCCC)nn3)CC2)n1 | . | -2 | 0 | 31* | .
Cc1ccc(S(=O)(=O)N(C)C)cc1NC(=O)CN1CCCC1 | -22 | -27 | 0 | -21 | 3
SMILES | D2 PAM-1 | D2 PAM-2 | D2 ag-1 | D2 antag | D2 ag-2
CCN(c1ccccc1)S(=O)(=O)c1cc(-c2onc(C)c2C)ccc1OC | . | 0 | 0 | . | .
CN(CC(=O)Nc1cccc(F)c1)CC(=O)N1CCc2ccccc21 | -12 | -17 | 0 | 17 | 2
Cc1ccccc1NC(=O)NC1CCS(=O)(=O)C1 (stereo not given) | 4 | 2 | 0 | -7 | -1
CC(C)(CO)N=C1NS(=O)(=O)c2cc([N+](=O)[O-])ccc21 | 90* | 0 | 0 | 15 | ?
O=C1CC(N2CCN(c3cccc(C(F)(F)F)c3)CC2)C(=O)N1c1ccccc1F (stereo not given) | -15 | 1 | -1 | 33* | 0
CCCCCOc1ccccc1CN1C(=O)C(=O)c2cc(C)ccc21 | . | 15 | -1 | . | .
Cc1ccc(N2CCN(c3nc4ccc(C(=O)c5ccccc5)cc4n4cnnc34)CC2)c(C)c1 | . | 4 | 0 | . | .
CCOC(=O)CNC(=O)C12CC3CC(C1)CC(c1ccc(C)cc1)(C3)C2 | -5 | 0 | 0 | 2 | -5
COc1cccc(-c2csc(N3CCN(C(=S)Nc4ccccc4)CC3)n2)c1 | -13 | -12 | 0 | 2 | 1
O=C(C1CC1)N1CCN=C1SCc1ccccc1Cl | -11 | 4 | -1 | 35* | -3
C[C@@H](CN1C2=NC[C@H](C)N2C[C@H]1Cc1ccc(O)cc1)NC(=O)CCC1CCCCC1 | -33 | -18 | 0 | 52* | -4
COC(=O)CCC(=O)OC1(C)C(=O)C2=CN(C(CO)CO)C(c3ccc(OC)cc3)=CC2=C(Br)C1=O (stereo not given) | . | -10 | 3 | 30* | .
Cc1ccc(/C=C/C(=O)Nc2nccs2)o1 | 53* | 1 | 0 | 11 | 8
CCCN1CCC(Oc2cccc(C(=O)NCCc3ccccc3)c2)CC1 | -6 | 31* | 0 | -2 | -3
CC(C)[C@H]1CN=C2N(C[C@H](C)NC(=O)CCC3CCCCC3)[C@H](Cc3ccc(O)cc3)CN21 | -24 | -23 | 0 | 77* | 1
Cc1oc2c(CN3CCC(C)CC3)c(O)ccc2c(=O)c1-c1ccccc1 | -11 | -4 | -1 | 44* | -4
CCOc1ccc(-c2nonc2NC(=O)c2ccccc2C)cc1 | . | 9 | -1 | . | .
Cc1ccc(C(C)C)c(OCc2nc(-c3nonc3N)no2)c1 | -6 | 6 | -1 | 33* | 1
CCS(=O)(=O)Nc1ccc2[nH]c(=O)[nH]c2c1 | 1 | -7 | 3 | 33* | -5
Cc1nc2ncccn2c1-c1csc(NCc2ccco2)n1 | -20 | 38* | 0 | 1 | 1
Cc1ccc2c(=O)cc(C(=O)Nc3sc4c(c3C(=O)NCC3CCCO3)CCCC4)oc2c1C (stereo not given) | . | -8 | 0 | . | .
CC(=O)c1ccc(N2CCN(C(=O)c3ccc(-c4ccccc4)cc3)CC2)cc1 | -4 | 1 | -1 | -1 | -2

High-throughput results (PubChem BioAssay)
